A selection: hits, their analogues and other compounds. The true share with any hit is near 3.1%.
RAD52 anneal inh: blocks human RAD52 DNA annealing; 0.46% of 360,000 active; recombinant RAD52 DNA annealing, FRET fluorescence; inhibition, % at 18.7 µM; P43351;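 active means every replicate showing at least 50% inhibition; inconclusive means mean inhibition at least 50% but not in every replicate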
INS-1E GSIS act: primary screen for activators of insulin secretion dependent on glucose, INS-1E cells, GLuc reporter luminescence | INS-1E GLuc reporter insulin secretion, 2-3 h | activation, % at 16.6 µM | 0.61% of 370,000 active;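 active means lowest replicate activation of at least 40%, so every replicate reaches that level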
DENV2 CPE rescue: DENV2-induced cell death inhibition; DENV2-infected cells, cytopathic effect rescue, plate reader; CPE inhibition, % at 9.99 µM; 1.7% of 350,000 active; AID 651640; in the data active means CPE inhibition above about 20%, passing the limit was not always enough; inconclusive means no clear call, values can overlap the other calls; tested in BHK-21 cells
AF4-AF9 inh: inhibitors of human MLL-AF4/AF9 interaction; P42568; 0.47% of 350,000 active; inhibition, % at 10 µM; AID 651704; AlphaScreen, biotin-AF4 peptide binding to FLAG-AF9;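 active means every replicate reaching a set inhibition limit, whatever the replicate mean, cut at about 25% in these data; inconclusive means mean inhibition reaches that limit but some replicates miss it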
Target sequence (P42568 whole entry, looked up): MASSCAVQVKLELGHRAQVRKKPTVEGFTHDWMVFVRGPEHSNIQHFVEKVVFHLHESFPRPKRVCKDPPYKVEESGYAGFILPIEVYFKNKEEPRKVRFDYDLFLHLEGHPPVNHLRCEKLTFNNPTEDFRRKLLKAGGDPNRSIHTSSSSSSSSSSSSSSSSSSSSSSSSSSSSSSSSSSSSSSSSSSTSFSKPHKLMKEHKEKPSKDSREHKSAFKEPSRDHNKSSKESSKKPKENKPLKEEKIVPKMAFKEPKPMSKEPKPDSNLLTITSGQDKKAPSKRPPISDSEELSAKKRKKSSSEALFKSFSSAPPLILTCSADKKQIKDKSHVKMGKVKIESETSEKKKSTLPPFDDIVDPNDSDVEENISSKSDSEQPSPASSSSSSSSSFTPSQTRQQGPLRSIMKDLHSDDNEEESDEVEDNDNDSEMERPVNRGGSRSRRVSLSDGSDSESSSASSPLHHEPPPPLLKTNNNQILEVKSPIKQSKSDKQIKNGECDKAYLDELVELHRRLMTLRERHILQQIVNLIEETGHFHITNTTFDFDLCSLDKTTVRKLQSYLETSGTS
RAD54 inh: RAD54 (human) branch migration inhibition | Q92698 | RAD54 Holliday junction branch migration, FAM/BHQ fluorescence | inhibition, % at 10.4 µM | 0.14% of 360,000 active | AID 602329;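 active means mean normalized replicate activity at least 40 and at least half of replicates scoring 40 or more; inconclusive means only one of the two criteria met; inactive means mean below 40 and under half of replicates reaching 40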;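 further: inhibitors cause a drop in the FAM fluorescence signal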
dFosB act: enhances mouse delta FosB homodimer DNA binding; P13346; purified delta FosB, TAMRA-CDK5 oligo fluorescence polarization; percent of positive-control signal above neutral wells; activation, % at 25 µM; 0.99% of 340,000 active; AID 493131;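 active means mean activation above about 17%, with every replicate also reaching it, limit read from the data, passing the limit was not always enough; inconclusive means only one of the two conditions met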
Numbers stand for hits; 0 = inactive; ? = inconclusive; - = not tested or not shown; ! = repeats disagree.

SMILES	RAD52 anneal inh	INS-1E GSIS act	DENV2 CPE rescue	AF4-AF9 inh	RAD54 inh	dFosB act
CC(C)(C)C(=O)N1CCN(CCN2C(=O)c3cccc4cccc(c34)C2=O)CC1	0	0	0	0	0	0
C[C@@H]1CN([C@@H](C)CO)C(=O)c2ccccc2-c2ccccc2CO[C@@H]1CN(C)Cc1ccc2c(c1)OCCN2C	0	0	0	37	0	-
N#CC(=C1C=C(Br)C(=NO)C=C1Cl)c1cccc2ccccc12	0	0	0	25.5	0	-
COc1ccc(NC(=O)c2ccc(-n3cnnn3)cc2)c([N+](=O)[O-])c1	0	0	0	26	0	0
CCOC(=O)C1=CN2CCC[C@H]2CC1=O	0	0	63	0	0	0
C[C@H]1CN([C@@H](C)CO)C(=O)c2cccc(NC(=O)Nc3ccc(F)cc3)c2O[C@@H]1CN(C)CC1CC1	0	0	0	0	0	-
O=C(Oc1c(CN2CCOCC2)cc(Cl)c2cccnc12)c1ccccc1	0	0	0	0	-	0
COc1ccc(CN(C)C[C@@H]2Oc3ccc(NC(=O)Nc4ccc(C(F)(F)F)cc4)cc3C(=O)N([C@@H](C)CO)C[C@H]2C)cc1	0	0	44	0	0	-
Cc1noc(C)c1S(=O)(=O)N(C)C[C@@H]1OCCCC[C@H](C)Oc2ccc(NC(=O)NC(C)C)cc2C(=O)N([C@H](C)CO)C[C@H]1C	0	0	86.4	0	0	-
CC(C)NC(=O)N(C)C[C@H]1OCCCC[C@H](C)Oc2ccc(NC(=O)c3ccncc3)cc2C(=O)N([C@@H](C)CO)C[C@@H]1C	-	0	-	-	-	-
CCc1nc2ccc(C(=O)N3CCCC(C(N)=O)C3)cn2c1N(C=O)CC (stereo unspecified)	0	0	27	0	0	-
C[C@@H]1CCCCO[C@@H](CN(C)S(C)(=O)=O)[C@@H](C)CN([C@H](C)CO)C(=O)c2cc(NS(C)(=O)=O)ccc2O1	-	0	?	-	0	-
COc1ccc(CN(C)C[C@H]2Oc3ccc(NC(=O)Nc4ccc5c(c4)OCO5)cc3C(=O)N([C@H](C)CO)C[C@@H]2C)cc1	0	0	0	0	0	-
C[C@@H]1CN([C@@H](C)CO)C(=O)c2cc(NC(=O)Nc3ccc(C(F)(F)F)cc3)ccc2O[C@H]1CN(C)Cc1ccccc1	0	0	0	0	0	-
C[C@@H]1CN([C@@H](C)CO)C(=O)c2cc(NC(=O)Cn3cnnn3)ccc2O[C@@H]1CN(C)C(=O)Nc1ccc(F)cc1	0	0	0	0	0	-
CCC(=O)N1CCC2(CC1)CN(Cc1ccccc1Cl)[C@H](CO)c1c2c2ccc(OC)cc2n1C	0	0	0	0	-	-
Cc1cccc(OCC(=O)NNC(=O)Cn2c(=O)cnc3ccccc32)c1	0	0	0	0	0	0
CO[C@H]1CN(C)C(=O)c2ccc(NS(C)(=O)=O)cc2OC[C@H](C)N(Cc2cncnc2)C[C@H]1C	0	0	0	0	0	-
C[C@H](CO)N1C[C@H](C)[C@@H](CN(C)Cc2ccc(Cl)c(Cl)c2)Oc2ccc(NC(=O)c3ccncc3)cc2C1=O	0	0	0	0	0	-
O=C(Nc1ccccc1N1CCCC1)c1cccc(-c2cc3ccccc3oc2=O)c1	-	0	-	-	0	0
COc1ccc2nc3oc(C(=O)NCc4cccs4)cc3cc2c1	-	-	-	-	0	60
CC(C)C[C@H]1CNC(=O)C(=O)N1C[C@H](Cc1ccc(O)cc1)NC(=O)CC12CC3CC(CC(C3)C1)C2	0	0	0	0	-	-
COCC#Cc1ccc2c(c1)O[C@@H](CN(C)C(=O)C1CC1)[C@@H](C)CN([C@@H](C)CO)S2(=O)=O	0	0	0	0	0	-
O=C(c1cc(C2CC2)on1)N1CCCC(N2CCN(c3cccc(C(F)(F)F)c3)CC2)C1 (stereo unspecified)	0	0	30	0	0	0
CCN(CC)c1ccc2c(-c3ccc(S(=O)(=O)O)cc3S(=O)(=O)[O-])c3ccc(=[N+](CC)CC)cc-3oc2c1	0	0	-	-	0	63
SMILES	RAD52 anneal inh	INS-1E GSIS act	DENV2 CPE rescue	AF4-AF9 inh	RAD54 inh	dFosB act
O=C(Nc1ccc(Cl)c(-c2nc3ccccc3[nH]2)c1)c1ccc2c(c1)OCO2	-	0	-	-	0	0
C[C@@H]1CN([C@H](C)CO)C(=O)c2cc(NS(C)(=O)=O)ccc2O[C@@H](C)CCCCO[C@H]1CN(C)S(=O)(=O)c1ccc(F)cc1	0	0	27	0	0	-
COC(=O)C1=C(C)N(Cc2ccc(C(F)(F)F)cc2)C(=NCc2ccccc2)NC1c1ccc(Cl)cc1 (stereo unspecified)	0	726	0	0	-	-
C[C@@H]1CN([C@H](C)CO)C(=O)c2cc(NC(=O)Cn3cnnn3)ccc2O[C@@H]1CN(C)C(=O)Nc1ccc(C(F)(F)F)cc1	0	0	58.8	0	0	-
Nc1ncnc2c1nc(Sc1ccc(Cl)cc1)n2[C@@H]1O[C@@H]2COP(=O)(O)O[C@H]2[C@H]1O	0	64	0	0	0	0
O=C(c1cc(COc2cccc3cccnc23)on1)N1CCC[C@H]1CO	0	0	0	41	0	-
O=C([C@@H]1[C@@H](CO)[C@@H]2Cn3c(ccc(C4=CCCCC4)c3=O)[C@@H]2N1Cc1nccs1)N1CCCCC1	0	0	0	0	0	-
COc1ccc(NC(=O)Nc2ccc3c(c2)C(=O)N([C@H](C)CO)C[C@@H](C)[C@@H](CN(C)C(=O)C2CCCCC2)OCCCC[C@H](C)O3)cc1	0	0	45.5!	0	0	-
CC(=O)Nc1ccc(NC(=O)C(C)OC(=O)/C=C/c2cn(-c3ccccc3)nc2-c2cccnc2)cc1 (stereo unspecified)	-	392	-	-	-	0
C[C@H](NC(=O)[C@H]1[C@H](CO)[C@H]2Cn3c(cccc3=O)[C@H]2N1Cc1cccnc1)c1ccccc1	0	0	0	0	0	-
COc1ccc(NC(=O)N(C)C[C@@H]2Oc3c(NS(=O)(=O)c4ccc(OC)cc4)cccc3C(=O)N([C@@H](C)CO)C[C@@H]2C)cc1	0	0	0	0	0	-
C[C@@H]1CN([C@@H](C)CO)C(=O)Cc2cc(NC(=O)CCC(F)(F)F)ccc2O[C@H]1CN(C)S(=O)(=O)c1ccc(Cl)cc1	0	0	?	0	0	-
Cc1ccccc1S(=O)(=O)N1CC(=O)N2[C@H](C1)[C@H](c1ccc(C#CCC3CCCC3)cc1)[C@@H]2CO	0	0	0	0	-	-
CCC(=O)N[C@H]1CC[C@H](CC(=O)OC)O[C@@H]1CO	0	0	0	0	0	-
O=C(C[C@H]1CC[C@H]2[C@@H](COC[C@@H](O)CN2C(=O)Nc2ccc(Cl)c(Cl)c2)O1)NCc1ccc(Cl)cc1	0	0	28.9	0	0	-
CNc1nc(Cl)nc2c1ncn2-c1ccccc1	0	86.8	0	0	0	0
Cc1nnc(SCC(=O)N(CC(C)C)c2c(N)n(Cc3ccccc3)c(=O)[nH]c2=O)n1N	0	0	78.5	0	0	0
CO[C@H]1CN(C)C(=O)c2ccc(NC(=O)C3CCCC3)cc2OC[C@@H](C)N(C(=O)CC2CC2)C[C@H]1C	0	0	0	0	0	-
CC(=O)N1[C@H](CO)[C@@H](c2ccccc2)[C@H]1CN(C)S(=O)(=O)c1ccccc1	0	0	0	0	0	-
Cc1nc(NC(C)C)c2oc3ccccc3c2n1	-	-	-	-	0	0
CC1=NN(c2ccccc2)C(=O)C1C=Nc1ccc(N(C)C)cc1 (stereo unspecified)	0	0	0	31	0	0
